Assay results as given in PubChem BioAssay (EPA / NIEHS).
Active and inactive are the calls of the source. Rule for the calls: active = hit-call score of the fitted dose curve at least 0.9, where 1 is the maximum; inactive = score below 0.9.

Assays:
[1] = ATG_CRE_CIS: Attagene CIS-FACTORIAL HepG2 Assay for human cAMP Responsive Element (CRE) binding protein 3 (AID 2282926); conditions: HepG2 CRE cis-reporter, Attagene multiplexed mRNA; actives raise or lower the signal
How it was run: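 Induced reporter mRNA from a CRE cis element, measured in HepG2 among many multiplexed units at 24 h. Detection used RT-PCR plus capillary electrophoresis of fluorescent fragments; DMSO served as negative control.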

[2] = ATG_CMV_CIS: Attagene CIS-FACTORIAL HepG2 Assay for human CMV (Internal Marker) (AID 2282928); conditions: HepG2 CMV promoter reporter, transcription factor profiling; actives raise or lower the signal;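 note: endpoint acts as a background internal control marker rather than a target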
How it was run: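 Fluorescence intensity of RT-PCR-derived reporter fragments, resolved by capillary electrophoresis, gives the signal. HepG2 liver cells bearing transfected cis-element reporters were treated 24 h; activity in either direction was fit relative to DMSO-treated controls.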

[3] = ATG_DR4_LXR_CIS: Attagene CIS-FACTORIAL HepG2 Assay for human Liver X Receptor (LXR), DR4 submotif (AID 2282929); conditions: HepG2 Attagene DR4 cis-reporter, mRNA transcription; actives raise or lower the signal
How it was run: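 Measures endogenous transcription factor activity via a DR4-driven reporter transcript in human HepG2 cells. Compounds incubated 24 h; mRNA quantified by RT-PCR and capillary electrophoresis, analysed as gain or loss of signal versus DMSO.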

[4] = target: Aryl hydrocarbon receptor (Homo sapiens) (UniProt P35869); assay: ATG_Ahr_CIS: Attagene CIS-FACTORIAL HepG2 Assay for human Aryl Hydrocarbon Receptor (Ahr) (AID 2282930); conditions: HepG2 AhR cis-factorial reporter transcription; actives raise or lower the signal
Chain of Aryl hydrocarbon receptor (Homo sapiens) (P35869 whole entry, looked up): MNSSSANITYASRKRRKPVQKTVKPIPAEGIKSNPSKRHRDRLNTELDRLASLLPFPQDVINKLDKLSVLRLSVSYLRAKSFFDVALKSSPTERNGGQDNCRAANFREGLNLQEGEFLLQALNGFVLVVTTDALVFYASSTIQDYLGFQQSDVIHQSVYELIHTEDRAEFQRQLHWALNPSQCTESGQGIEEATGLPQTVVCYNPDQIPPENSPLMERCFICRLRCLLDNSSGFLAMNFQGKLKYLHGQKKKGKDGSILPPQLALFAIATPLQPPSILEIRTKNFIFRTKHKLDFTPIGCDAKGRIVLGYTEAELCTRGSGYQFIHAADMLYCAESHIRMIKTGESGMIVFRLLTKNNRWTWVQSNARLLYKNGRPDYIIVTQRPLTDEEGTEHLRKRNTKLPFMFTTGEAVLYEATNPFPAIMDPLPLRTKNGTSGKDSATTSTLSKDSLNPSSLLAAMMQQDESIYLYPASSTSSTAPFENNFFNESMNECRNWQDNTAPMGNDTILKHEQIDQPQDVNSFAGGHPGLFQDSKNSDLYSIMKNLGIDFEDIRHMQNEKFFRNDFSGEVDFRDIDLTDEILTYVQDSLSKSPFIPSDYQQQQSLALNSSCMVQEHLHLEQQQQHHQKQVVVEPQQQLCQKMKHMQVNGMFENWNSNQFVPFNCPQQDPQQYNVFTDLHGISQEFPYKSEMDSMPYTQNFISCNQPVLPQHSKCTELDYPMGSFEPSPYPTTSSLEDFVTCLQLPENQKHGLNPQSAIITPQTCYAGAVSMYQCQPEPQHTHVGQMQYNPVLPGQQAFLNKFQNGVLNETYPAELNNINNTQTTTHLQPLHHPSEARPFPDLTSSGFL
How it was run: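 Values derive from bidirectional fitting against DMSO negative control. Underlying signal: cis-element reporter mRNA in transiently transfected HepG2, harvested 24 h post-dose and measured by RT-PCR plus capillary electrophoresis.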

[5] = ATG_AP_1_CIS: Attagene CIS-FACTORIAL HepG2 Assay for human Activator Protein 1 (AP-1) (AID 2282931); conditions: HepG2 Attagene cis-factorial AP-1 reporter mRNA; actives raise or lower the signal
How it was run: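 Bidirectional concentration-response fitting against DMSO controls. Underlying signal: reporter mRNA from cis-promoter constructs in transiently transfected HepG2, measured after 24 h by RT-PCR and capillary electrophoresis.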

[6] = ATG_AP_2_CIS: Attagene CIS-FACTORIAL HepG2 Assay for human Activator Protein 2 (AP-2) (AID 2282932); conditions: HepG2 AP-2 cis-reporter, Attagene transcription factor profiling; actives raise or lower the signal
How it was run: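 Cells (HepG2) transfected with promoter-driven reporter constructs, treated 24 h. Total RNA reverse-transcribed, reporter cDNA PCR-amplified, FAM-labelled by primer extension, digested, resolved by capillary electrophoresis. Activity fitted both directions versus DMSO.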

[7] = ATG_BRE_CIS: Attagene CIS-FACTORIAL HepG2 Assay for human Bone Morphogenetic Protein (BMP) Response Element (BRE) (AID 2282933); conditions: HepG2 BMP response element reporter, Attagene transcription factor profiling; actives raise or lower the signal
How it was run: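 Multiplexed cis-reporter assay, HepG2, 24 h exposure. mRNA from reporter units quantified via RT-PCR/CE; DMSO baseline; bidirectional curve fit.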

[8] = target: Retinoic acid receptor alpha (Homo sapiens) (UniProt P10276); assay: ATG_DR5_RAR_CIS: Attagene CIS-FACTORIAL HepG2 Assay for human Retinoic Acid Receptor Alpha (RARE), DR5 submotif (AID 2282934); conditions: HepG2 Attagene cis-factorial RARE DR5 reporter, mRNA; actives raise or lower the signal
Chain of Retinoic acid receptor alpha (Homo sapiens) (P10276 whole entry, looked up): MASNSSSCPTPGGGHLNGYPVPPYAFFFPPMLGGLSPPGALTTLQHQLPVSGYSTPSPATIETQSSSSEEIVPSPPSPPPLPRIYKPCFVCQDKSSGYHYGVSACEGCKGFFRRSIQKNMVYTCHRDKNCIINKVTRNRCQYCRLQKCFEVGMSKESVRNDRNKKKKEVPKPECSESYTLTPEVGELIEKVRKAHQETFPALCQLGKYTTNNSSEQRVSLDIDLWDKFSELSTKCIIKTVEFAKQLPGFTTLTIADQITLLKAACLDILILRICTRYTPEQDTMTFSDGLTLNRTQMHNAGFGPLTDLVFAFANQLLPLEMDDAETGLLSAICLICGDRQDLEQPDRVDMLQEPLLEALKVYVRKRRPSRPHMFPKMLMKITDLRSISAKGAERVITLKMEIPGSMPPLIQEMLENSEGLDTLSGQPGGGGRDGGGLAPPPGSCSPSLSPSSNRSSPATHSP
How it was run: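 Endpoint fitted in both directions relative to DMSO as negative control. It reflects DR5 cis-element reporter mRNA induction in transiently transfected HepG2 cells, measured 24 h after dosing through RT-PCR and fluorescent capillary electrophoresis.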

[9] = target: CCAAT/enhancer-binding protein beta (Homo sapiens) (UniProt P17676); assay: ATG_C_EBP_CIS: Attagene CIS-FACTORIAL HepG2 Assay for human CCAAT/Enhancer Binding Protein (C/EBP) beta (AID 2282927); conditions: HepG2 Attagene cis-factorial transcription factor reporter; actives raise or lower the signal
Chain of CCAAT/enhancer-binding protein beta (Homo sapiens) (P17676 whole entry, looked up): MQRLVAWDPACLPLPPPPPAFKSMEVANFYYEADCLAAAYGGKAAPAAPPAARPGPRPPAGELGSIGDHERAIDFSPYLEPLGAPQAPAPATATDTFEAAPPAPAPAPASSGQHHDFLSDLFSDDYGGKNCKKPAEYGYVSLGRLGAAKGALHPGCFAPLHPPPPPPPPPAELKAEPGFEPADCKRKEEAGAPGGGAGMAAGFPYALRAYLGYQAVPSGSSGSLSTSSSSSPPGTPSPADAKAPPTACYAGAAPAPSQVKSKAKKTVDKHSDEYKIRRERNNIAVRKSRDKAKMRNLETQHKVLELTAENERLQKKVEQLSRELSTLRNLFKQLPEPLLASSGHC
How it was run: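 Following a 24 h incubation with test chemical, transfected HepG2 cells yielded RNA whose reporter transcripts were quantified by RT-PCR and fluorescent capillary electrophoresis, with DMSO serving as baseline for bidirectional fitting.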

Measured: AC50

CC(=O)c1ccc(C)cc1
inactive: [1] | [2] | [3] | [4] | [5] | [6] | [7]

CC1=CCC(C(C)C)=CC1
inactive: [1] | [2] | [3] | [5] | [7]

CCCc1ccc(O)cc1
inactive: [1] | [2] | [5] | [6] | [7] | [8]
active: [3] 70.5 µM

CCCC1CCOC(C)S1 (centres undefined)
inactive: [9] | [2] | [3] | [4] | [5] | [6] | [7]

NC(N)=S
inactive: [1] | [2] | [3] | [4] | [5] | [6] | [7]

c1coc(CNc2ncnc3nc[nH]c23)c1
inactive: [9] | [2] | [3] | [4] | [5] | [6] | [7]

CC(O)COCC(C)O (centres undefined)
inactive: [1] | [2] | [3] | [4] | [6] | [7]

c1ccc(OCCOc2ccccc2)cc1
inactive: [1] | [2] | [3] | [6] | [7]
active: [4] 0.142 µM

CC(C)C(=O)OCC=Cc1ccccc1
inactive: [1] | [2] | [3] | [4] | [5] | [6] | [7]

CCCCOCCOCCOCCO
inactive: [1] | [2] | [3] | [4] | [5] | [6] | [7]

CC(C)COC(=O)c1ccccc1
inactive: [1] | [2] | [3] | [4] | [5] | [6] | [7] | [8]

OCC=Cc1ccccc1
active: [4] 50.1 µM
inactive: [1] | [2] | [3] | [5] | [6] | [7]

C[N+](C)(C)CCO
inactive: [9] | [2] | [3] | [4] | [5] | [6] | [7]

c1ccc(Cc2ccccc2)cc1
inactive: [1] | [2] | [3] | [4] | [5] | [7]

CCCCCCCCCCCCCCCCCC(=O)OCCCCCCCCCCCCCC(C)C
inactive: [1] | [2] | [3] | [4] | [5] | [6] | [7]

CCO[Si](CCC#N)(OCC)OCC
inactive: [1] | [2] | [3] | [5] | [7]

COc1cc(OC)c2ccc(=O)oc2c1
active: [3] 2.81 µM
inactive: [1] | [4] | [5] | [6] | [7]

CC(C)(O)C(=O)c1ccc(OCCO)cc1
inactive: [9] | [2] | [3] | [4] | [5] | [6] | [7]

COc1ccccc1O
inactive: [1] | [2] | [3] | [4] | [6] | [7]

CCCCCCCCSCc1cc(C)c(O)c(CSCCCCCCCC)c1
inactive: [9] | [2] | [3] | [4] | [5] | [6] | [7]

O=C1OC2(c3ccc(O)cc3Oc3cc(O)ccc32)c2ccccc21
inactive: [3] | [5] | [6] | [7]

CCCOC(=O)CC
inactive: [9] | [3] | [4] | [5] | [6] | [7]

CCn1cc(C(=O)O)c(=O)c2ccc(C)nc21
inactive: [9] | [2] | [3] | [5] | [6] | [7] | [8]

Cc1cc(O)c(C)c(C)c1O
inactive: [9] | [3] | [5] | [6]
active: [2] 18.5 µM | [7] 52.8 µM

O=C(OCc1ccccc1)c1ccccc1O
active: [2] 64.1 µM | [3] 55.1 µM | [4] 61.9 µM | [5] 111 µM | [7] 133 µM
inactive: [9] | [6] | [8]

CC/C=C\C#N
inactive: [9] | [2] | [3] | [4] | [5] | [7]
